Assay results from PubChem BioAssay (NCI).
The panel holds about 83,000 compounds, 20% with a hit somewhere; the sample as a whole holds those more often.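 Single-concentration screen, 48 h exposure, 96-well plates. Endpoint: percent growth. Below 10 = active.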 Activity calls are given as the source filed them.

Tests used:
Test in all cases: NCI-60 one-dose screen, 48 h (100 = growth as untreated, 0 = no growth, -100 = all killed)
Conditions in all cases: 10 µM unless noted
NCI-H23 lung = system: NCI-H23 lung
NCI-H226 lung = system: NCI-H226 lung
NCI-H322M lung = system: NCI-H322M lung
HOP-62 NSCLC = system: HOP-62 NSCLC
NCI-H460 lung = system: NCI-H460 lung
HOP-92 NSCLC = system: HOP-92 NSCLC
NCI-H522 lung = system: NCI-H522 lung
A549/ATCC NSCLC = system: A549/ATCC NSCLC
786-0 renal = system: 786-0 renal
COLO 205 colon = system: COLO 205 colon
DU-145 prostate = system: DU-145 prostate
K-562 leukemia = system: K-562 leukemia
MALME-3M melanoma = system: MALME-3M melanoma
MDA-MB-231 breast = system: MDA-MB-231 breast
RXF 393 renal = system: RXF 393 renal
SF-268 CNS = system: SF-268 CNS
SF-295 CNS = system: SF-295 CNS
SF-539 CNS = system: SF-539 CNS
UACC-257 melanoma = system: UACC-257 melanoma
M14 melanoma = system: M14 melanoma

Measured: growth

C#CC(F)(F)[C@]1(O)CC[C@H]2[C@@H]3CCC4=CC(=O)CCC4=C3[C@@H](c3ccc(C4CC4)cc3)C[C@@]21C
inactive: NCI-H226 lung 63.3% | NCI-H322M lung 88.4% | NCI-H460 lung 57.1% | A549/ATCC NSCLC 11.5% | COLO 205 colon 29.5% | DU-145 prostate 30.3% | K-562 leukemia 14.3% | RXF 393 renal 31.1% | UACC-257 melanoma 77.8% | M14 melanoma 62.2%
active: NCI-H23 lung -53.3% | HOP-62 NSCLC 9.06% | HOP-92 NSCLC -60.2% | NCI-H522 lung -70.1% | 786-0 renal -77.3% | MALME-3M melanoma -71.7% | MDA-MB-231 breast -10.3% | SF-268 CNS -60.5% | SF-295 CNS -59.6% | SF-539 CNS -84.3%

CCOC(=O)n1cc(-c2nonc2-c2cn(C)c3ncccc23)c2ccccc21
inactive: NCI-H23 lung 79.2% | NCI-H226 lung 58.7% | NCI-H322M lung 87.3% | HOP-62 NSCLC 87.8% | NCI-H460 lung 64.2% | HOP-92 NSCLC 66.1% | NCI-H522 lung 71.1% | A549/ATCC NSCLC 82% | 786-0 renal 88.8% | COLO 205 colon 93% | DU-145 prostate 97.1% | K-562 leukemia 40.6% | MALME-3M melanoma 84.4% | MDA-MB-231 breast 63.8% | RXF 393 renal 81.7% | SF-268 CNS 82.2% | SF-295 CNS 82.8% | SF-539 CNS 92.3% | UACC-257 melanoma 98% | M14 melanoma 90.1%

Cc1cc(NS(=O)(=O)c2ccc(-c3cnc(C4CC4)o3)cc2)ccc1Cl
active: NCI-H460 lung 7.65% | NCI-H522 lung -11.7% | COLO 205 colon -13.7% | RXF 393 renal -10.7% | SF-295 CNS 1.8% | SF-539 CNS -28.6% | M14 melanoma 4.78%
inactive: NCI-H23 lung 24.3% | NCI-H226 lung 58.4% | NCI-H322M lung 44.7% | HOP-62 NSCLC 34.1% | HOP-92 NSCLC 60.7% | A549/ATCC NSCLC 15.3% | 786-0 renal 33.7% | DU-145 prostate 14.3% | K-562 leukemia 10.2% | MALME-3M melanoma 46.3% | MDA-MB-231 breast 33.9% | SF-268 CNS 49.4% | UACC-257 melanoma 45%

CC(C)(C)c1cc(C(C)(C)C)cc(S(=O)(=O)Nc2cc3ccccc3cc2C(=O)NCCN)c1
inactive: NCI-H23 lung 85.7% | NCI-H226 lung 73.8% | NCI-H322M lung 64.2% | HOP-62 NSCLC 83.1% | HOP-92 NSCLC 50% | NCI-H522 lung 48% | A549/ATCC NSCLC 38.6% | 786-0 renal 86.3% | DU-145 prostate 22.5% | MALME-3M melanoma 55% | RXF 393 renal 29.1% | SF-268 CNS 69.3% | SF-295 CNS 12.4% | SF-539 CNS 96% | UACC-257 melanoma 81%
active: NCI-H460 lung -20.3% | COLO 205 colon -85.6% | K-562 leukemia -37% | MDA-MB-231 breast 5.92% | M14 melanoma -59.9%
